The source of these data is PubChem BioAssay (EPA / NIEHS).

Results filed as inconclusive are left out. Some structures have more than one record in an assay (separate samples or runs), and their calls can disagree. Active and inactive are the calls of the source. The calls were made as follows: active = hit-call score of the fitted dose curve at least 0.9, where 1 is the maximum; inconclusive = response in the unintended direction; inactive = score below 0.9. *1 amine or outer side, *2 acyl side, *3 side chain or, on linkers, in order; H or OH if unused. Where a SMILES comes first, the peptide text is derived from it. Bridges are numbered along the chain shown (N, C = ends). [ ]: non-standard residue; d: D form. The star is where a group is joined. X3 = NC1=N[C@@H]([C@H](N[*:1])C(=O)[*:2])C[C@H](O)N1; ΔAla(Z-3-ureido) = NC(=O)N/C=C(\N)C(=O)O; β3hOrn = NCCC[C@H](N)CC(=O)*; Dap = NC[C@H](N)C(=O)O

As a reminder, the AC50 is the midpoint of the concentration-response curve, whichever way the signal moves.

Experiment [1] can be described thus: TOX21_p53_BLA_p2_viability: Viability Assessment in the Tox21 HCT-116 p53 Agonism Beta-lactamase Assay, Phase 2 (AID 2283591).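 Also: compound exposure lasted 16 h at 37 °C; actives lower the ATP signal meaning cytotoxicity.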 Summed up:
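HCT116 p53-bla cells, 4000/well, dosed after 5 h plating (217-fold dilution of DMSO stocks) and incubated 16 h at 37C. Viability taken as cellular ATP by CellTiter-Glo luminescence after 30 min RT; signal loss marks cytotoxicity.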

Experiment [2] deals with Cellular tumor antigen p53 (Homo sapiens) (UniProt P04637). The experiment is described as follows: TOX21_p53_BLA_p2_ratio: Tox21 HCT-116 p53 Agonism Beta-lactamase Assay, Ratio, Phase 2 (AID 2283592). Summed up: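 Ratio endpoint: beta-lactamase cleavage of CCF4-AM, blue (460 nm) over green (530 nm). HCT116 reporter line; 16 h treatment, 37C; substrate 2 h RT.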
The target is the same in experiment [3]. The experiment is described as follows: TOX21_p53_BLA_p5_ratio: Tox21 HCT-116 p53 Agonism Beta-lactamase Assay, Ratio, Phase 5 (AID 2283599). Summed up:
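HCT-116 p53-bla cells (4000/well) plated 5 h, dosed with compound (217-fold DMSO dilution) for 16 h at 37 C; CCF4-AM substrate 2 h at room temperature. Activity is the 460/530 nm emission ratio (405 nm excitation), fitted in gain-of-signal direction versus DMSO.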

Experiment [4] is described as follows: TOX21_p53_BLA_p5_viability: Viability Assessment in the Tox21 HCT-116 p53 Agonism Beta-lactamase Assay, Phase 5 (AID 2283600). Summed up:
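Luciferase-coupled ATP quantitation of cells treated for 16 h (37C, 5% CO2) with test chemicals delivered in DMSO via a 217-fold dilution; 4000 cells/well; reagent incubated 30 min at room temperature before luminescence reading.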

Experiment [5] has as its target Cellular tumor antigen p53 (Homo sapiens) (UniProt P04637). Briefly: TOX21_p53_BLA_p4_ratio: Tox21 HCT-116 p53 Agonism Beta-lactamase Assay, Ratio, Phase 4 (AID 2283601). In a few lines: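 HCT-116 p53 beta-lactamase reporter cells (4000/well) preincubated 5 h, then compound (217-fold dilution of DMSO stock) for 16 h at 37C. CCF4-AM substrate added 2 h at room temperature; 460/530 nm emission ratio fitted upward versus DMSO.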

Experiment [6] in a line: TOX21_p53_BLA_p4_viability: Viability Assessment in the Tox21 HCT-116 p53 Agonism Beta-lactamase Assay, Phase 4 (AID 2283597).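 Also: hits lower the luminescence signal meaning cytotoxicity.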 In a few lines: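 Cytotoxicity was inferred from loss of CellTiter-Glo luminescence. HCT116 cells had been dosed with compounds after 5 h plating, incubated 16 h at 37C and 5% CO2, and exposed to the CCF4-AM substrate for 2 h.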
Experiment [7] is described as follows: TOX21_p53_BLA_p3_viability: Viability Assessment in the Tox21 HCT-116 p53 Agonism Beta-lactamase Assay, Phase 3 (AID 2283593).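 Also: cells exposed to compound for 16 h before reading.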 In a few lines:
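HCT116 cells, 4000/well, dosed 5 h after plating by pin transfer (217-fold dilution from DMSO stock) and incubated 16 h at 37C, 5% CO2. Viability read as ATP luminescence with CellTiter-Glo after 30 min at room temperature.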

Experiment [8] addresses Cellular tumor antigen p53 (Homo sapiens) (UniProt P04637). Briefly: TOX21_p53_BLA_p3_ratio: Tox21 HCT-116 p53 Agonism Beta-lactamase Assay, Ratio, Phase 3 (AID 2283596). Summed up: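 Cells were seeded at 4000/well, rested 5 h at 37C, then dosed with DMSO compound solutions (217-fold dilution) for 16 h. CCF4-AM substrate was loaded for 2 h at room temperature, and the 460/530 nm emission ratio was fitted for gain of signal versus DMSO.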

Cellular tumor antigen p53 (Homo sapiens), sequence (P04637 whole entry, looked up): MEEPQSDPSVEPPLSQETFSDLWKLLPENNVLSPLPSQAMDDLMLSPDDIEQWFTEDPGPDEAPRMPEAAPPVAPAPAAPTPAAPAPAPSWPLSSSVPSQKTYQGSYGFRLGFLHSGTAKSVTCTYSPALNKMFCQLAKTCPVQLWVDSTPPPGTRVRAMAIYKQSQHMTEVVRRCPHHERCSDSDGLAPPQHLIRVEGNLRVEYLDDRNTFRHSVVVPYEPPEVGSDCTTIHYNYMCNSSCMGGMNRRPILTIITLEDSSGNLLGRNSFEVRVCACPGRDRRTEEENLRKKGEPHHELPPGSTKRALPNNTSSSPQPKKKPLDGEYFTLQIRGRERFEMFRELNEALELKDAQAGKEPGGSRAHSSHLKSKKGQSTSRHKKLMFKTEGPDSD

As for `NS(=O)(=O)c1cc2c(cc1Cl)NC(CC1CCCC1)NS2(=O)=O` (configuration not stated), the result in experiment [1], in experiment [2], in experiment [3] and in experiment [4] was inactive.
In the case of `O=[N+]([O-])c1ccc(/C=N\O)o1`, the result in experiment [1], in experiment [2] and in experiment [3] was inactive.
Turning to `Cc1cc(O)cc2c1O[C@](C)(CCC[C@H](C)CCC[C@H](C)CCCC(C)C)CC2`, the molecule was called inactive in experiment [1], in experiment [2], in experiment [3], in experiment [4] and in experiment [5].
For the molecule `O=c1[nH]cnc2nc[nH]c12`, the molecule was called inactive in experiment [1], in experiment [2], in experiment [3] and in experiment [5].
Take `CC1(C)S[C@@H]2[C@H](N=CN3CCCCCC3)C(=O)N2[C@H]1C(=O)O`: the molecule was called inactive in experiment [1], in experiment [2], in experiment [6], in experiment [4] and in experiment [5].
With `CC1(N)CCC(C(C)(C)N)CC1` (configuration not stated), the molecule was classed as inactive in experiment [1], in experiment [2], in experiment [3] and in experiment [4].
Take `CCCc1ncc(C[n+]2ccccc2C)c(N)n1`: the molecule was classed as inactive in experiment [1], in experiment [2], in experiment [6], in experiment [4] and in experiment [5].
`CCOc1cc(OCC)c(C(=O)CCC(=O)O)cc1OCC`: the call in experiment [1], in experiment [2], in experiment [6], in experiment [4] and in experiment [5] was inactive.
On to `O=C(OCCO)c1ccccc1O`, for which the call in experiment [1], in experiment [2], in experiment [6] and in experiment [5] was inactive.
With `N#CCc1ccccc1[N+](=O)[O-]`, the molecule was called inactive in experiment [1], in experiment [2], in experiment [3], in experiment [4] and in experiment [5].
Regarding `Cc1c(Cn2ccnc2)c2ccccc2n1CCC(=O)O`, the call in experiment [1], in experiment [2], in experiment [3], in experiment [4] and in experiment [5] was inactive.
For `COc1ccc(N=[N+]([O-])c2ccc(OC)cc2)cc1`, the call in experiment [1], in experiment [2] and in experiment [3] was inactive.
Consider `O=C1NC(=O)[C@@]2(CCOc3ccc(F)cc32)N1`, for which the result in experiment [1], in experiment [2], in experiment [3], in experiment [4] and in experiment [5] was inactive.
Regarding `CCCCCCCCN`, the molecule was called inactive in experiment [1], in experiment [2], in experiment [3] and in experiment [4].
Turning to `N[C@H](C(=O)O)c1ccc(O)cc1`, the molecule was classed as inactive in experiment [1], in experiment [2], in experiment [3], in experiment [4] and in experiment [5].
For the molecule `CC(=O)[C@H]1CC[C@H]2[C@@H]3C[C@H](C)C4=CC(=O)CC[C@]4(C)[C@H]3[C@@H](O)C[C@]12C`, the outcome in experiment [1], in experiment [2] and in experiment [3] was inactive.
Consider `NC(=S)NC(N)=S`, for which the molecule was called inactive in experiment [1], in experiment [2], in experiment [6] and in experiment [5].
With `CCCCCCN`, the result in experiment [1], in experiment [2], in experiment [3] and in experiment [4] was inactive.
Take `NCCC[C@H](N)CC(=O)N[C@H]1CNC(=O)[C@H]([C@H]2C[C@H](O)NC(N)=N2)NC(=O)/C(=C/NC(N)=O)NC(=O)[C@H](CO)NC(=O)[C@H](CO)NC1=O` (β3hOrn-[Dap]SS[ΔAla(Z-3-ureido)][X3]; lactam 1-C): the molecule was classed as inactive in experiment [1], in experiment [2], in experiment [6] and in experiment [5].
On to `CCNc1cc(O)ccc1C`, for which the result in experiment [1], in experiment [2], in experiment [6], in experiment [4] and in experiment [5] was inactive.
As for `O=c1[nH]c(=O)c2ccccc2o1`, the call in experiment [1], in experiment [2] and in experiment [3] was inactive.
As for `CCNc1nc(NC(C)CC)nc(OC)n1` (configuration not stated), the outcome in experiment [1], in experiment [2], in experiment [3] and in experiment [5] was inactive. The concentration at half-maximal activity (AC50) in experiment [4] is 0.00012 µM (active).
As for `C=CCCCCCCC=C`, the call in experiment [1], in experiment [2], in experiment [6], in experiment [4] and in experiment [5] was inactive.
As to `Nc1ccn(C[C@@H](CO)OCP(=O)(O)O)c(=O)n1`, the result in experiment [1], in experiment [2], in experiment [3] and in experiment [4] was inactive.
For the molecule `NC/C=C/C(=O)O`, the call in experiment [1], in experiment [2], in experiment [4] and in experiment [5] was inactive.
`O=C(O)c1ccc(NC2OC[C@@H](O)[C@H](O)[C@H]2O)cc1` (some centres not stated): the outcome in experiment [1], in experiment [2] and in experiment [5] was inactive.
As for `CC(C)CN(C[C@@H](O)[C@H](Cc1ccccc1)NC(=O)O[C@@H]1CCOC1)S(=O)(=O)c1ccc(N)cc1`, the outcome in experiment [1], in experiment [2] and in experiment [4] was inactive.
Take `CN1CCN(C(=O)C2CCCCC2)CC1`: the molecule was classed as inactive in experiment [1], in experiment [2] and in experiment [4].
As to `CCCCCCCCCCCCC(=O)O`, the result in experiment [1], in experiment [7], in experiment [8], in experiment [6], in experiment [3] and in experiment [4] was inactive.
As to `NC(=O)CCCCC(N)=O`, the molecule was called inactive in experiment [1], in experiment [7], in experiment [8], in experiment [6], in experiment [3] and in experiment [4].
For `C[N+](C)(C)CCCCCCCCCC[N+](C)(C)C`, the molecule was called inactive in experiment [1], in experiment [2], in experiment [4] and in experiment [5].
Regarding `OCCN1CCN(CCCN2c3ccccc3C=Cc3ccccc32)CC1`, the call in experiment [1], in experiment [7], in experiment [8], in experiment [6], in experiment [3] and in experiment [4] was inactive. Moreover, the result in experiment [5] was inactive. In experiment [6], the AC50 is 28.1 µM (active).
On to `Cc1cccc(C)c1NC(=O)c1cc(S(N)(=O)=O)c(Cl)cc1O`, for which the result in experiment [1] and in experiment [7] was inactive.
For the molecule `CNC(=O)C[C@@H](N)C(=O)N[C@@H](C(=O)N[C@@H]1C(=O)N2[C@@H]1SC(C)(C)[C@@H]2C(=O)O)c1ccc(O)cc1`, the molecule was classed as inactive in experiment [1], in experiment [2], in experiment [4] and in experiment [5].
Turning to `CC(C)N=c1cc2n(-c3ccc(Cl)cc3)c3ccccc3nc-2cc1Nc1ccc(Cl)cc1`, the outcome in experiment [1], in experiment [7], in experiment [8], in experiment [6], in experiment [3] and in experiment [4] was inactive.
